From PubChem BioAssay (NCATS) come the findings set out here.

Results filed as inconclusive are left out. Unmarked numbers belong to inactive results. Active and inactive are the calls of the source. The call rests on the fitted dose curve; in most records, active means well fitted inhibition curve with a large enough effect; inconclusive means small, poorly fitted or top-dose-only effect; inactive means flat fitted curve, though single readings scatter. Bridge positions count the residues as written; N and C are the ends. Square brackets hold non-standard residues; d marks the D form. Peptide text beside a SMILES is read from it. * marks the point of attachment. Octanoyl(6-Me) = CCC(C)CCCCC(=O)*; Dab = NCC[CH](N)C(=O)O
Potency means the concentration at half of the fitted maximal effect.

The assay deals with CP203. Briefly: qHTS profiling for inhibitors of Plasmodium falciparum proliferation (AID 504749). Further: nearly all actives have a fitted effect of over 60% in size.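 On activity, negative = inhibition: 0% = DMSO vehicle and full inhibition = artemisinin control.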 To be noted: P. falciparum in erythrocytes, SYBR Green DNA, 72 h; series mostly up to 28.7 µM; activity, negative = inhibition: at the top concentration. An excerpt:
NIH National Institute of Allergy and Infectious Diseases [NIAID] NIH Chemical Genomics Center [NCGC] MLPCN Grant: None Assay Provider: Xinzhuan Su, NIAID NCGC Assay Overview: Plasmodium falciparum is a virulent malarial parasite that kills 1-2 million people worldwide each year. Transmitted by mosquitoes, the sporozoite form of the parasite enters the blood stream to infect hepatocytes, where they become merozoites that infect red blood cells (erythrocytes). Within erythrocytes, merozoites begin a […] cycle of growth and division, after which the parasite is released to infect new red blood cells. Gametocytes, which form within erythrocytes as well, circulate in the bloodstream and are ingested by the mosquito, thereby completing the life cycle. To profile malarial isolates for differential chemical responses and to identify inhibitors of malarial growth, an assay that measures P. falciparum growth and replication within erythrocytes was employed. This assay uses a DNA binding fluorescent dye (SYBR Green) to detect parasite DNA following cell lysis. Because mature erythrocytes lack DNA, only Plasmodium-derived DNA is detected.
NCGC Assay Protocol Summary: The SYBR Green viability assay was adapted from a method described previously (Plouffe et al., 2008). For screening 3 ul culture medium was dispensed into 1536 well black clear bottom plates (Aurora Biotechnologies) using a Multidrop Combi (Thermo Fisher Scientific Inc.), 23 nL compounds in DMSO were added by a pin tool (Kalypsys), and 5 ul of erythrocytes infected with P. falciparum (0.3% parasitemia, 2.5% hematocrit final concentration) were added. The plates were incubated at 37 C in a humidified incubator in 5% CO2 for 72 h, and 2 ul lysis buffer (20 mM Tris HCl, 10 mM EDTA, 0.16% saponin, 1.6% triton X, 10X SYBR Green I supplied as 10,000X […] by Invitrogen) was added to each well. The plates were mixed for 25 sec with gentle shaking and incubated overnight at room temperature in the dark. The following morning, fluorescence intensity at 485(14) nm excitation and 535(25) nm emission wavelengths was measured on an EnVision (Perkin Elmer) plate reader. Plate reads were normalized relative to the control inhibitor (0.29 uM artemisinin) and vehicle (DMSO) wells present on each plate and then corrected by an algorithm using vehicle-only control plates at the beginning and end of the compound plate stack.
For orientation: qHTS replaces the single test concentration by a dilution series.
On to `NC1=NC(S)C2N=CN=C2N1` (stereo not drawn), for which the “activity, negative = inhibition” value was -4.77%. The same measure, in the same setting: to `C/C=C\c1ccc(OC)cc1` belongs 1.19%.

As for `CN1CC[C@H](CN2c3ccccc3Sc3ccccc32)C1`, the Potency was 9.53 µM (active).

Regarding `Nc1nc(Cl)nc2c1ncn2C1CC(O)C(CO)O1` (stereo not drawn), the “activity, negative = inhibition” value is -18.6%. On to `CC1CCC(C(C)C)C(OC(=O)c2ccccc2O)C1` (stereo not drawn), for which the “activity, negative = inhibition” value is 7.72%. Consider `CC1(C)S[C@@H]2[C@H](NC(=O)COc3ccccc3)C(=O)N2[C@H]1C(=O)O`, for which the “activity, negative = inhibition” value was 6.75%. In the case of `CO/N=C(/C(=O)N[C@@H]1C(=O)N2C(C(=O)O)=CCS[C@H]12)c1csc(N)n1`, the “activity, negative = inhibition” value is 5.05%. Consider `O=NCc1ccc([N+](=O)[O-])o1`, for which the “activity, negative = inhibition” value is -5.93%. With `CC(C)CN(C[C@@H](OP(=O)(O)O)[C@H](Cc1ccccc1)NC(=O)O[C@@H]1CCOC1)S(=O)(=O)c1ccc(N)cc1`, the “activity, negative = inhibition” value is 4.96%. In the case of `CCC(C)CCCCC(=O)NC(CCN)C(=O)NC(C(=O)NC(CCN)C(=O)NC1CCNC(=O)C(C(C)O)NC(=O)C(CCN)NC(=O)C(CCN)NC(=O)C(CC(C)C)NC(=O)C(Cc2ccccc2)NC(=O)C(CCN)NC1=O)C(C)O` (stereo not drawn) ({Octanoyl(6-Me)}-[Dab]T[Dab][Dab][Dab]FL[Dab][Dab]T; lactam 4-C; configuration not given here), the “activity, negative = inhibition” value is 11.3%. As to `C1OCOCO1`, the “activity, negative = inhibition” value was -1.81%.

`Cc1cc(CC(C)CC(C)(C)C)n(O)c(=O)c1` (stereo not drawn): the Potency is 3.38 µM (active).

Regarding `C=C[C@]1(C)C[C@@H](OC(=O)CSCCN(CC)CC)[C@]2(C)C(C)CC[C@]3(CCC(=O)[C@H]32)[C@@H](C)[C@@H]1O` (stereo partly drawn), the Potency is 13.5 µM (active). As to `CC(=O)O[C@@]12CO[C@@H]1C[C@H](O)[C@@]1(C)C(=O)[C@H](O)C3=C(C)[C@@H](OC(=O)C(O)[C@@H](NC(=O)OC(C)(C)C)c4ccccc4)C[C@@](O)([C@@H](OC(=O)c4ccccc4)[C@H]21)C3(C)C` (stereo partly drawn), the Potency was 0.0536 µM (active). `CCC(C)n1ncn(-c2ccc(N3CCN(c4ccc(OCC5COC(Cn6cncn6)(c6ccc(Cl)cc6Cl)O5)cc4)CC3)cc2)c1=O` (stereo not drawn): the “activity, negative = inhibition” value was 0.861%. Consider `CC(=O)OC1CC2CCC1(C)C2(C)C` (stereo not drawn), for which the “activity, negative = inhibition” value is 1.73%. For `CN(C)CCCCCCN(C)C`, the “activity, negative = inhibition” value is -0.289%. On to `CCN1/C(=C/C=C/C=C/c2sc3ccccc3[n+]2CC)Sc2ccccc21`, for which the Potency is 6.75 µM (active).
